Rows were chosen to be rich in hits. Some 3.5% of all compounds tested hit in one or more screens of this group.
GPR151 activ: human GPR151 activation; 1% of 650,000 active; Q8TDV0; AID 1508602; activation, % at 11.2 µM; PathHunter beta-arrestin GPR151 cells, luminescence; in the data active means activation above about 4.9%;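 further: 0% = median of compound wells and 100% = cells with positive control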
FBW7 act: human FBW7 E3 ligase activation, primary screen; Q969H0; AlphaScreen FBW7–phospho-cyclin E peptide binding, activator screen; normalized activity (activation), % at 26.1 µM; 0.13% of 650,000 active; in the data active means normalized activity above about 1.9%;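 further: purified mutant Fbw7 with reduced substrate affinity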
TEAD-YAP block: TEAD-YAP interaction inhibition. HEK-TIYL cells, TEAD-Gal4/YAP UAS-luciferase luminescence. AID 1259422. inhibition, % at 9.12 µM. 1.4% of 640,000 active; in the data active means inhibition above about 32%;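 further: 0% = median of test compound wells and 100% = reference inhibitor wells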
MITF inh: blocks human microphthalmia-associated transcription factor | O75030 | AlphaScreen MITF homodimerization, bead proximity signal | inhibition, % at 2.6 µM | 0.91% of 650,000 active | AID 1259374; in the data active means inhibition above about 50%;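 further: 0% = vehicle wells with protein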
Target sequence (O75030 whole entry, looked up): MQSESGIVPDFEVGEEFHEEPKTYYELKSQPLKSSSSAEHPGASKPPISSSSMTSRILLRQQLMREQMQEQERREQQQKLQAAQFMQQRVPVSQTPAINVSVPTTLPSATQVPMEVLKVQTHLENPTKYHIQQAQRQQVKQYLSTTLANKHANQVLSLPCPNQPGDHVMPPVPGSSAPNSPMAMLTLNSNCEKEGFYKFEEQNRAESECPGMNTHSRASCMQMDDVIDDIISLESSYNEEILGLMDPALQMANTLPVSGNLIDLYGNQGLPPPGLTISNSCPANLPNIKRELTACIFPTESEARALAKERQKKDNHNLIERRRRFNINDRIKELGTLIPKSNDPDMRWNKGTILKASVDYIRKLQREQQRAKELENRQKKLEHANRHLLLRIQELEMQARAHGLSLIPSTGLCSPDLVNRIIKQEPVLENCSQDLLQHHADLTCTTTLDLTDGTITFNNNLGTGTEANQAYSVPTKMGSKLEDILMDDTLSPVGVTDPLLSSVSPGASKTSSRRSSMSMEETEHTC
* = called active by the depositor; ! = a repeat was not active.

SMILES	GPR151 activ	FBW7 act	TEAD-YAP block	MITF inh
CN1CCN(CCOCCOc2ccc(Cl)cc2)CC1	0	0	-1	36
CNc1nc(N/N=C/c2ccc(OC)c(OC)c2)nc(Nc2cccc(C(F)(F)F)c2)n1	2	0	53*	0
Cc1cc(OCC(O)CNC(C)C)ccc1C(C)C (stereo not given)	0	0	51*	-16
O=C(NC1CC1)c1ccc2cncc(-c3ccccc3)c2n1	5	0	51*	5
COCCN=c1scc(-c2cccc3ccccc23)n1/N=C/c1ccc[nH]1	2	0	43*	10
Clc1ccc(CSc2nnnn2-c2ccccc2)cc1	-1	0	-5	9
Cc1ccccc1-n1ncc2c(N3CCCCC3)ncnc21	0	0	-27	1
CCCCCNc1sc(Cl)c([N+](=O)[O-])c1[N+](=O)[O-]	-1	0	65*	13
CN(CCc1nc2ccc(F)cc2[nH]1)C(=O)c1cc(COc2cccc3cnccc23)on1	0	0	55*	2
COc1cccc2sc(NC(=O)c3ccc(S(=O)(=O)N4CCCc5ccccc54)cc3)nc12	-1	1	-1	15
Cc1ccc(Nc2ncnc(N)c2[N+](=O)[O-])c(Br)c1	-1	0	2	1
C/C(=N\NC(=O)c1cnccn1)c1ccccc1O	-1	0	-42	9
CCC(CC)C(=O)N1c2ccccc2C(=C2SC(C(=O)OC)=C(C(=O)OC)S2)C(=S)C1(C)C	1	0	4	55*
CCCC(=O)NC(c1cccc(F)c1)c1ccc2cccnc2c1O (stereo not given)	0	-1	50*	20
Cc1ccc(CC(=O)NCc2cccs2)cc1C	-1	0	45*	-14
CC(C)(C)OC(=O)N/N=C/c1cccc(O)c1	-4	0	84*	3
Cc1ncn(-c2ccc(Nc3ncc4cccc(-c5nccs5)c4n3)cc2)n1	0	0	56*	29
COc1ccc(-c2cccc3cnc(NC4CCC(C(=O)N5CCCC5)CC4)nc23)cc1F (stereo not given)	-2	2	83*!	9
c1cc(-n2cnc3c(Nc4ccc(N5CCOCC5)cc4)nc(N4CCC(N5CCOCC5)CC4)nc32)cs1	-3	0	37*	8
O=C(COc1ccccc1[N+](=O)[O-])NC(=S)Nc1ccccc1N1CCOCC1	-1	0	-7	3
Oc1ccc(Nc2nc3nonc3nc2Nc2ccccc2)cc1	-2	0	-8	20
O=Cc1ccc(OCc2ccc3c(c2)OCO3)c(Cl)c1	-8	0	72*	5
COc1ccccc1Nc1nc(NCc2ccco2)c2ccccc2n1	-1	0	4	-7
COc1cc(/C=C2/C(=N)N3N=C(C(F)(F)F)SC3=NC2=O)ccc1OCCOc1ccc(C)cc1C	-1	0	8	16
Cc1ccc(C(=O)CC2(O)C(=O)N(CC(N)=O)c3ccccc32)c(C)c1 (stereo not given)	1	0	-6	-15
SMILES	GPR151 activ	FBW7 act	TEAD-YAP block	MITF inh
Cc1cccc(N2C(=O)NC(=O)/C(=C\c3cccc(O)c3)C2=O)c1	1	0	-3	4
COc1ccc2c(c1)N(C)/C(=C/c1cccc[n+]1C)S2	-1	0	77*	12
CC(=O)Nc1ccc2nc(-c3cc(C)ccc3C)[nH]c2c1	-1	1	46*	16
CC1(C)N=C(N)N=C(N)N1c1ccc(Oc2ccc(Cl)cc2)c(Cl)c1	-1	0	37*	7
CC(C)(C)C(=O)N(CCCN1C(=O)c2cccc3cccc(c23)C1=O)c1ccc(Oc2ccccc2)cc1	1	0	2	6
CCOC(=O)C(=CNc1ccccc1[N+](=O)[O-])C(=O)OCC	0	0	5	4
Cc1cc(C(=O)COC(=O)c2n[nH]c3ccccc23)c(C)n1Cc1cccs1	1	0	74*	-14
CN1CCCC(C(=O)NCc2nnc3n2CCN(CCCc2ccccc2)CC3)C1 (stereo not given)	2	0	-13	3
CC(C)CC(C(=O)Nc1sc2c(c1C#N)CCCCC2)N1C(=O)c2ccccc2C1=O (stereo not given)	0	0	4	-9
NC1=NC(=O)/C(=C/c2ccc(O)c([N+](=O)[O-])c2)S1	3	0	-9	0
CCN(CC)C(=O)C1CCCN(C(=O)c2cc(COc3ccc4ncccc4c3)on2)C1 (stereo not given)	-1	0	8	-8
COc1ccc(Cc2nnc(Nc3cccc(Cl)c3)[nH]c2=O)cc1	1	0	34*	3
Cc1cccc(CC(=O)Nc2cnn(-c3cccc(C(=O)Nc4ccc5[nH]ncc5c4)c3)c2)c1	2	0	0	19
COC(=O)CCCN1C(=O)c2cccc3c(N4CCOCC4)ccc(c23)C1=O	0	0	53*	-4
CC(=O)N1CCC(c2[nH]ncc2-c2cc(C)no2)CC1	1	0	-7	-17
O=C(O)c1cccc2c1NC(c1ccc([N+](=O)[O-])cc1)C1CC=CC21 (stereo not given)	0	0	-4	65*
CCc1c(C)sc2ncn3c(=O)n(CCN4CCCC4)nc3c12	0	21*	1	18
COC(=O)C1=NN(C(=O)Cc2ccccc2)C(O)(C(C)(C)C)C1 (stereo not given)	0	2.0*	-1	16
N/C(=N\OC(=O)c1ccc(F)cc1)c1ccccn1	-8	0	56*	5
Cc1ccn2cc(-c3ccccc3Cl)nc2c1	-7	0	71*	11
CN(C)c1ccc(C(=O)Nc2ccccc2Br)cc1	-5	0	65*	-2
CCOc1ccc(C(=O)NCC(=O)OCC(=O)c2c(C)[nH]c3ccccc23)cc1	2	2.1*	7	0
COc1ccc(OC)c(/C=C2/SC(=Nc3ccc(C)cc3)NC2=O)c1	1	0	51*	15
O=C(CSc1nc(-c2ccccc2)c2ccccc2n1)NCc1ccc2c(c1)OCO2	-1	0	8	16
Cc1ccc(-c2csc(NC(=O)c3ccccc3NS(=O)(=O)c3ccc(C)cc3)n2)cc1	1	0	23	8
SMILES	GPR151 activ	FBW7 act	TEAD-YAP block	MITF inh
CCCNC(=O)c1cccc(Nc2ccc(N3CCOCC3)cc2)n1	1	0	3	-2
COc1ccc(-c2nnc3n2N=C(c2ccc(C)cc2)CS3)cc1	0	0	52*	1
O=C(Nc1ccc2c(c1)CCCN2C(=O)c1cccs1)NC(c1ccccc1)c1ccccc1	0	0	45*	-1
Cc1cccc(OCC(=O)Nc2ccc3c(c2)CCCN3C(=O)c2cccs2)c1	0	0	3	9
O=C(N1CCC2(CC1)CC(O)(c1ccc(F)cc1)CO2)C1(c2ccc(Cl)cc2)CC1 (stereo not given)	1	0	8	14
O=C(Nc1ccc(N2CCOCC2)cc1)c1ccnc(NCCN2CCOCC2)c1	-1	0	8	29
Cc1c(NC(=O)CSc2nnc(Cc3ccccc3)o2)c(=O)n(-c2ccccc2)n1C	1	1	-5	3
COc1cccc(/C=N/NC(=O)c2cccnc2)c1O	0	0	23	71*
CC(C)(CNC(=O)c1ccc2c(c1)OCO2)CNC(=O)c1ccc2c(c1)OCO2	0	0	-5	2
CS(=O)(=O)NCc1nnc(SCc2ccc(F)cc2)n1-c1ccc(F)cc1	0	0	11	7
